Source: PubChem BioAssay AID504697 (The Scripps Research Institute Molecular Screening Center, 2011)
The source made the active and inactive calls.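 The calls were made as follows: active = EC50 at or below 10 µM; inactive = EC50 above 10 µM.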

Assay: compound autofluorescence in calcium buffer – biochemical, fluorescence, no RTF in test wells, artefact control for cardiac thin filament activator project, dose response (AID 504697);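 also: emission near 535 nm under roughly 485 nm excitation as for IANBD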
Conditions: compound-only fluorescence in RTF assay buffer with Ca2+ (no RTF in test wells), artifact counterscreen

| Structure (SMILES) | EC50 |
| --- | --- |
| Fc1ccc(CNC(=S)NCc2ccc(F)cc2)cc1 | > 71.5 µM (inactive) |
| Cc1ccc(-c2ccc(OC(=O)c3ccc(=O)[nH]c3)c(C)c2)cc1 | > 71.5 µM (inactive) |
| Cc1cccn2c(=O)c(/C=C3\SC(=S)N(CC(C)C)C3=O)c(NCCCOC(C)C)nc12 | 0.988 µM (active) |
| Cc1ccc(N2C(=O)C3C(C(=O)c4ccccc4)=NN(c4ccccc4)C3C2=O)cc1 (stereo unspecified) | 33.8 µM (inactive) |
| CCSC1=N/C(=C\C=C2/Oc3ccccc3N2CC)C(=O)S1 | 11.9 µM (inactive) |
| COc1ccc(CNC(=O)c2sc(=S)n(-c3ccccc3)c2N)cc1 | > 71.5 µM (inactive) |
| O=C(Nc1ccc(Cl)c(Cl)c1)Nc1ccc([N+](=O)[O-])cn1 | > 71.5 µM (inactive) |
| CCc1ccc(C(=O)NNC(=O)c2cccc(N3C(=O)CCC3=O)c2)cc1 | > 71.5 µM (inactive) |
| Cc1cc(S(=O)(=O)N2CCCC(C(=O)Nc3ccc(C(=O)O)cc3)C2)ccc1Cl (stereo unspecified) | > 71.5 µM (inactive) |
| CCOC(=O)N1CCN(C(=S)Nc2ccccc2C)CC1 | > 71.4 µM (inactive) |
| O=C(O)c1cc(NCc2ccc(F)cc2)ccc1N1CCOCC1 | > 71.5 µM (inactive) |
| CCN(CC)C(=S)SCC(=O)c1c(C)[nH]c2ccccc12 | > 71.5 µM (inactive) |
| CN1c2ccccc2C(O)=C(C(=S)Nc2ccc(F)c(Cl)c2)S1(=O)=O | > 71.5 µM (inactive) |
| NC(=O)NC(=O)COC(=O)c1cccc(NS(=O)(=O)/C=C/c2ccccc2)c1 | > 71.5 µM (inactive) |
| Cc1cccc(/C=N/n2c(-c3ccncc3)n[nH]c2=S)c1 | > 71.5 µM (inactive) |
| Cc1cc(NC(=O)COC(=O)C(Cc2ccccc2)NC(=O)c2ccco2)no1 (stereo unspecified) | > 71.5 µM (inactive) |
| Cn1cc(/C=C2\SC(=S)N(NC(=O)c3ccccc3)C2=O)c2ccccc21 | 9.01 µM (active) |
| Cc1ccc(N2C3=C(C(=O)CC(C)(C)C3)C(c3cn(C)nc3C)C3=C2CC(C)(C)CC3=O)cc1 | 17.1 µM (inactive) |

| Structure (SMILES) | EC50 |
| --- | --- |
| CCOc1cc(/C=C2\N=C(SC(C)C(N)=O)N(c3ccc(OC(F)F)cc3)C2=O)ccc1O (stereo unspecified) | 23.3 µM (inactive) |
| COc1ccc(/C=N/NC(=O)c2cc(OC)c(OC)c(OC)c2)cc1CN1CCc2cc(OC)c(OC)cc2C1C (stereo unspecified) | > 71.5 µM (inactive) |
| COc1ccc(C(=O)Nn2cnc3scc(-c4cccs4)c3c2=O)c(O)c1 | > 71.5 µM (inactive) |
| O=C(Nc1ccccc1-c1ccccc1)c1ccc(Cl)c([N+](=O)[O-])c1 | > 71.5 µM (inactive) |
| COc1ccc(CCNC(=O)COC(=O)c2cc(=O)[nH]c3ccccc23)cc1 | > 71.5 µM (inactive) |
| O=C(O)CCC(=O)Nc1cc(C(F)(F)F)cc(C(F)(F)F)c1 | > 71.4 µM (inactive) |
| O=[N+]([O-])c1ccc(/C=C/C2=NN(c3ccccc3)C(c3ccco3)C2)cc1 (stereo unspecified) | 1.04 µM (active) |
| CC(C)CN1CCN(Cc2cccn2-c2ccc(Cl)cn2)CC1CCO (stereo unspecified) | > 71.5 µM (inactive) |
| Cc1cc(C)c2nc(NC(=O)C3CCCO3)sc2c1 (stereo unspecified) | > 71.5 µM (inactive) |
| COc1ccc(/C=N/NC(=O)c2cccnc2)cc1CN1CCOCC1 | > 71.5 µM (inactive) |
| O=C(Nc1ccc(C(=O)N2CCOCC2)cc1)Nc1cccc(Cl)c1 | > 71.5 µM (inactive) |
| CCN(CC)c1ccc(/C=c2\sc3nc4ccccc4n3c2=O)c(O)c1 | 14.4 µM (inactive) |
| C[C@@H](C(=O)N1CCNCC1)n1cc(CCCN=C(N)N)nn1 | > 71.5 µM (inactive) |
| CC(=O)Nc1ccc(N=Cc2nc(-c3ccc(C)cc3)oc2O)cc1 | 20 µM (inactive) |
| O=C(Nc1ccc(Cl)cn1)C1COc2ccccc2O1 (stereo unspecified) | > 71.5 µM (inactive) |
| CCCN1C=CC(=CC=C(C#N)C#N)C=C1 | 19.9 µM (inactive) |
| CC1(C)CC(=O)C=C(Nc2ccccc2N)C1 | > 71.5 µM (inactive) |
| Cc1c(O)c2c3c(cccc3c1O)C(=O)N(c1ccccc1)C2=O | 13.9 µM (inactive) |
